The list is not random: actives were taken first. Their share in the collection is about 2.8%.
TRPM1 prom inh: MITF TRPM1 promoter inhibition in SK-MEL-5 cells; inhibition, % at 12.5 µM; actives 0.83% (n = 330,000); AID 488899; SK-MEL-5 TRPM1 promoter luciferase, 24 h;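 active = mean inhibition across replicates of 60% or more, whatever share of single replicates reaches that level; inconclusive = some that reach 60%, reason not given; inactive = mean inhibition across replicates below 60%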
HIF-2a inh: HIF-2a inhibition | 786-0 RCC cells HIF-2a reporter, luciferase luminescence, overnight | inhibition, % at 18.8 µM | actives 0.72% (n = 360,000);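 active = inhibition of the luminescence signal of 40% or more relative to plate controls, in a single-dose primary screen at 18.75 µM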
EBV LMP1 NFkB: Epstein-Barr LMP1 NF-kappaB reporter inhibition; LMP1-induced NF-kappaB luciferase reporter cells, luminescence; inhibition, % at 12.5 µM; actives 0.69% (n = 350,000); in the data active = inhibition above about 41%; inconclusive = no clear call, values can overlap the other calls
Peg3 promoter: inhibitors of Peg3 promoter; AID 588405; HeLa PEG-Prom luciferase reporter, luminescence, overnight; actives 1.7% (n = 360,000); inhibition, % at 20 µM;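 active = inhibition of at least 50% at 20 µM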
Shn3 3UTR inh: Schnurri-3 reporter inhibition in Clone20 osteoblasts | Clone20 osteoblast Shn3 3'UTR firefly luciferase, 24 h | inhibition, % at 12.5 µM | actives 0.52% (n = 360,000);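 active = mean inhibition of at least 75% with every replicate also reaching 75%; inconclusive = mean inhibition at least 75% but some replicate below; inactive = mean inhibition below 75%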
PAX8 reporter: inhibitors of PAX8 transcriptional activity in RMG-I cells | RMG-I TPO-luciferase reporter, SteadyGlo, 24 h | inhibition, % at 12.6 µM | actives 1.2% (n = 360,000) | AID 652154;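 active = mean replicate inhibition at least 60% with every replicate also reaching 60%; inconclusive = only one of the two criteria is met; inactive = mean below 60% and not all replicates reaching 60%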;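 also: luciferase light reporting Pax8 driven TPO promoter activity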
Large screens that a line does not name were inactive.

Cc1ccccc1-n1c(O)c(/C=C2/C(c3ccccc3)=Nc3ccccc32)c(=O)[nH]c1=O	HIF-2a inh 64
COc1cccc(C(c2nnnn2Cc2ccccc2)N2CCC(n3c(=O)[nH]c4ccccc43)CC2)c1OC (configuration not stated)	Peg3 promoter 73, PAX8 reporter 91 (no result: TRPM1 prom inh, EBV LMP1 NFkB)
COc1cccc(C(c2nnnn2-c2ccc3c(c2)OCCO3)N2CCC(n3c(=O)[nH]c4ccccc43)CC2)c1OC (configuration not stated)	Shn3 3UTR inh 87, PAX8 reporter 93 (no result: TRPM1 prom inh, EBV LMP1 NFkB)
C=CCn1c(O)c(C(C)=NCc2cc(OC)cc(OC)c2)c(=O)[nH]c1=O	Peg3 promoter 54
O=c1[nH]c2ccccc2n1C1CCN(Cc2ccc(-c3[nH]c4cc5ncnc5cc4nc3-c3ccccc3)cc2)CC1	PAX8 reporter 72 (no result: TRPM1 prom inh, EBV LMP1 NFkB, Peg3 promoter, Shn3 3UTR inh)
COc1cc(C2c3cc4c(cc3CC3COC(=O)C32)OCO4)cc(OC)c1O (configuration not stated)	PAX8 reporter 75
CN(C)c1ccc(-[n+]2c(-c3ccccc3)cc(-c3ccccc3)cc2-c2ccccc2)cc1	TRPM1 prom inh 92, Peg3 promoter 72, Shn3 3UTR inh 94, PAX8 reporter 88
Cc1ccc(-c2cc(-c3ccccc3)cc(-c3ccccc3)[n+]2-c2ccccc2)cc1	TRPM1 prom inh 103, Peg3 promoter 100, Shn3 3UTR inh 98, PAX8 reporter 95
CCOC(=O)[C@]12Cc3cc(OC)ccc3[C@H]1N(C1CCCCC1)C(=O)c1ccccc12	PAX8 reporter 76 (no result: TRPM1 prom inh, EBV LMP1 NFkB, Peg3 promoter, Shn3 3UTR inh)
COc1ccc(N=Cc2c(O)n(Cc3ccccc3)c(=S)[nH]c2=O)c(OC)c1	Peg3 promoter 54
Nc1ccccc1C(=O)OCC(=O)N1CCc2ccccc21	none (no result: PAX8 reporter)
COc1cc2c3cc1Oc1cc(ccc1O)C[C@@H]1c4c(cc(OC)c(O)c4Oc4ccc(cc4)C[C@H]3N(C)CC2)CCN1C	EBV LMP1 NFkB 83, Peg3 promoter 68
O=c1[nH]c(CN2CC=C(c3ccccc3)CC2)nc2cc(C(F)(F)F)ccc12	EBV LMP1 NFkB 44 (no result: PAX8 reporter)
C[n+]1c(-c2ccccc2)c2cc(N)ccc2c2ccc(N)cc21	TRPM1 prom inh 62, Peg3 promoter 74, PAX8 reporter 96
O=c1[nH]c2ccccc2n1C1CCN(C(c2cccc3ccccc23)c2nnnn2Cc2ccccc2)CC1 (configuration not stated)	Peg3 promoter 81, PAX8 reporter 73 (no result: TRPM1 prom inh, EBV LMP1 NFkB)
CN1C(=O)C(C)(C2=CCCCC2)C(=O)NC1=S (configuration not stated)	Peg3 promoter 93
O=c1[nH]c2ccccc2n1C1CCN(C(CCc2ccccc2)c2nnnn2C2CCCC2)CC1 (configuration not stated)	Peg3 promoter 87 (no result: TRPM1 prom inh, EBV LMP1 NFkB)
O=C(Cc1ccccn1)N1CCCCN2[C@H](C1)[C@H](c1ccc(Br)cc1)[C@@H]2CO	none (no result: TRPM1 prom inh, HIF-2a inh, EBV LMP1 NFkB, Peg3 promoter, Shn3 3UTR inh)
O=c1[nH]c(CN2CC=C(c3ccccc3)CC2)nc2scc(-c3ccccc3)c12	none
COc1cc2c3cc1Oc1c(OC)c(OC)cc4c1[C@H](Cc1ccc(cc1)Oc1cc(ccc1O)C[C@H]3N(C)CC2)N(C)CC4	TRPM1 prom inh 80, Peg3 promoter 70
COC(=O)C1=C(c2ccc3ccccc3c2)C[C@@H]2CC[C@H]1N2C	none
COCC#Cc1ccc([C@@H]2[C@H]3CN(C(=O)Cc4ccccn4)CCCCN3[C@H]2CO)cc1	none (no result: TRPM1 prom inh, HIF-2a inh, EBV LMP1 NFkB, Peg3 promoter, Shn3 3UTR inh)
Cc1cccc(-n2c(O)c(/C=C3/C(c4ccccc4)=Nc4ccccc43)c(=O)[nH]c2=O)c1	none
O=C(Cc1cccnc1)N1CCCCN2[C@H](CO)[C@@H](c3ccc(C#CC4(O)CCCC4)cc3)[C@H]2C1	none (no result: TRPM1 prom inh, HIF-2a inh, EBV LMP1 NFkB, Peg3 promoter, Shn3 3UTR inh)
CCCCn1c(=O)c(C(=O)NCc2ccc(Cl)cc2)c(O)c2ccccc21	none
O=C(NC[C@H]1CC[C@@H]2NC[C@@H]2O1)C1CCCC1	none (no result: TRPM1 prom inh, HIF-2a inh, EBV LMP1 NFkB, Peg3 promoter, Shn3 3UTR inh)
COc1ccc2c(c1OC)C(=O)OC2C1c2cc3c(cc2CCN1C)OCO3 (configuration not stated)	none
O=c1[nH]c2ccccc2n1C1CCN(C(c2ccccc2OC(F)(F)F)c2nnnn2-c2ccc3c(c2)OCCO3)CC1 (configuration not stated)	Peg3 promoter 89, PAX8 reporter 94 (no result: TRPM1 prom inh, EBV LMP1 NFkB)
O=c1[nH]c2cc(Cl)ccc2n1C1CCN(Cc2ccc(-c3nc4ccccc4nc3-c3ccccc3)cc2)CC1	none (no result: TRPM1 prom inh, HIF-2a inh, EBV LMP1 NFkB, Peg3 promoter, Shn3 3UTR inh)
COc1ccc(-n2nnnc2C(c2cccc(OC)c2OC)N2CCC(n3c(=O)[nH]c4ccccc43)CC2)cc1 (configuration not stated)	Peg3 promoter 55 (no result: TRPM1 prom inh, EBV LMP1 NFkB)
COc1ccc(-n2nnnc2C(c2ccnc3ccccc23)N2CCC(n3c(=O)[nH]c4ccccc43)CC2)cc1 (configuration not stated)	none (no result: TRPM1 prom inh, EBV LMP1 NFkB)
COc1cc2c3c(c1OC)Oc1ccc(cc1)C[C@H]1c4c(cc(OC)c(OC)c4Oc4ccc(cc4)C[C@@H]3N(C)CC2)CCN1C	TRPM1 prom inh 91, Peg3 promoter 87
O=C(Cc1cccnc1)N1CCCCN2[C@@H](CO)[C@H](c3ccc(/C=C/c4ccccc4)cc3)[C@@H]2C1	none (no result: TRPM1 prom inh, HIF-2a inh, EBV LMP1 NFkB, Peg3 promoter, Shn3 3UTR inh)
Cc1cccc(C)c1-n1nnnc1C(c1cc2ccccc2o1)N1CCC(n2c(=O)[nH]c3ccccc32)CC1 (configuration not stated)	Peg3 promoter 102, Shn3 3UTR inh 96 (no result: TRPM1 prom inh, EBV LMP1 NFkB)
Cc1ccc(-c2cc(-c3ccc(C)cc3)[n+](C)o2)cc1	TRPM1 prom inh 63, PAX8 reporter inconclusive
O=C(C1CC1)N1C[C@@H]2N[C@H](C1)[C@@H]2c1ccc(-c2ccncc2)cc1	PAX8 reporter 85 (no result: TRPM1 prom inh, HIF-2a inh, EBV LMP1 NFkB, Peg3 promoter, Shn3 3UTR inh)
O=C(C1CC1)N1C[C@@H]2N[C@H](C1)C2c1ccc(-c2cncnc2)cc1 (some centres not stated)	none (no result: TRPM1 prom inh, HIF-2a inh, EBV LMP1 NFkB, Peg3 promoter, Shn3 3UTR inh)
Oc1ccc2c3c1OC1c4[nH]c5ccccc5c4C[C@@]4(O)C(C2)N(CC2CC2)CC[C@]314 (some centres not stated)	none (no result: PAX8 reporter)
COC(=O)[C@@H]1[C@@H](CO)[C@@H]2Cn3c(ccc(-c4cccc(C(=O)N(C)C)c4)c3=O)[C@H]1N2CC1CC1	none (no result: TRPM1 prom inh, HIF-2a inh, EBV LMP1 NFkB, Peg3 promoter, Shn3 3UTR inh)
COC(=O)C[C@H]1CC[C@@H]2NC[C@H](O)COC[C@H]2O1	none (no result: TRPM1 prom inh, HIF-2a inh, EBV LMP1 NFkB, Peg3 promoter, Shn3 3UTR inh)
C/C=C/c1ccc([C@@H]2[C@H]3CN(C(=O)Cc4cccnc4)CCCCN3[C@H]2CO)cc1	none (no result: TRPM1 prom inh, HIF-2a inh, EBV LMP1 NFkB, Peg3 promoter, Shn3 3UTR inh)
O=C(Cc1ccccc1)N1C[C@@H]2[C@H](c3ccccc31)[C@H](CO)N2Cc1ccccc1	none (no result: TRPM1 prom inh, HIF-2a inh, EBV LMP1 NFkB, Peg3 promoter, Shn3 3UTR inh)
O=C(Cc1ccccc1)N1CCCCN2[C@@H](CO)[C@H](c3ccc(C#Cc4ccccc4)cc3)[C@@H]2C1	none (no result: TRPM1 prom inh, HIF-2a inh, EBV LMP1 NFkB, Peg3 promoter, Shn3 3UTR inh)
O=C1NC(=O)C(=Cc2ccc(SC3CCCCC3)o2)C(=O)N1	HIF-2a inh 52
O=c1[nH]c2ccccc2n1C1CCN(C(c2cc3ccccc3o2)c2nnnn2Cc2ccccc2)CC1 (configuration not stated)	Peg3 promoter 93, PAX8 reporter 108 (no result: TRPM1 prom inh, EBV LMP1 NFkB)

Screening results from PubChem BioAssay.
